# Data taken from the supplement of paper PMC10849652.
# Targets with a hit are over-represented here; the source holds about 7,900 in all. About 0.6% of all pairs of compound and target were hits. A number with no mark means an inactive call.
# Key:
# Assay in all cases: log2 fold change, soluble protein after heating vs DMSO (PISA); higher = thermal stabilisation; K562 cells, 10 uM, 30 min; active = over 0.2 and 3.5 SD of the protein, either way, in both replicates (recomputed)
# [1] = compound: CN1CCN(CCOc2cc(OC3CCOCC3)c3c(Nc4c(Cl)ccc5c4OCO5)ncnc3c2)CC1 [saracatinib]
# Summary of the method: (§1)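 K562 cells at 2×10^6 cells/mL were treated with 10 μM compound for 30 min. Aliquots were heated for 3 min across 48°C-58°C, pooled, and extracted in PBS with 0.5% NP-40 at 4°C; soluble protein was the supernatant after 21,000xg for 90 min. Soluble protein was quantified by TMTpro 16plex LC-MS/MS with channel sums equalised, and reported as log2 fold change in thermal stability against DMSO controls, with values from duplicates.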
# [2] = compound: CN1CCN(c2nc(C3=C(c4c[nH]c5ccccc45)C(=O)NC3=O)c3ccccc3n2)CC1 [sotrastaurin]
# Summary of the method: as §1
# [3] = compound: CN1CC[C@H](c2c(O)cc(O)c3c(=O)cc(-c4ccccc4Cl)oc23)[C@H](O)C1 [alvocidib]
# Summary of the method: as §1
# [4] = compound: CN1CCc2c(c3ccccc3n2Cc2ccc(C(=O)NO)cc2)C1 [Tubastatin A]
# Summary of the method: as §1
# [5] = compound: CNC(=O)C1=CC=CC=C1NC2=NC(=NC=C2Cl)NC3=C(C=C(C=C3)N4CCOCC4)OC
# Summary of the method: as §1
# [6] = compound: CNC(=O)c1ccc(Nc2ncc(C(F)(F)F)c(NCc3nccnc3N(C)S(C)(=O)=O)n2)cc1 [defactinib]
# Summary of the method: as §1
# [7] = compound: CNCc1ccc(-c2[nH]c3cc(F)cc4c3c2CCNC4=O)cc1 [rucaparib]
# Summary of the method: as §1
# [8] = compound: CNc1nc(-c2ccc3c(N)n[nH]c3c2)cc(N2C[C@@H](C(=O)NC3CCCCC3)CC[C@H]2C)n1
# Summary of the method: as §1
# [9] = compound: COC(=O)N[C@@H](C)CNc1nccc(-c2cn(C(C)C)nc2-c2cc(Cl)cc(NS(C)(=O)=O)c2F)n1 [encorafenib]
# Summary of the method: as §1
# [10] = compound: COC(=O)[C@H](CCSC)NC(=O)C1=C(C=C(C=C1)NC[C@H](CS)N)C2=CC=CC=C2
# Summary of the method: as §1
# Chain of UniProt P49336 (P49336 whole entry, looked up): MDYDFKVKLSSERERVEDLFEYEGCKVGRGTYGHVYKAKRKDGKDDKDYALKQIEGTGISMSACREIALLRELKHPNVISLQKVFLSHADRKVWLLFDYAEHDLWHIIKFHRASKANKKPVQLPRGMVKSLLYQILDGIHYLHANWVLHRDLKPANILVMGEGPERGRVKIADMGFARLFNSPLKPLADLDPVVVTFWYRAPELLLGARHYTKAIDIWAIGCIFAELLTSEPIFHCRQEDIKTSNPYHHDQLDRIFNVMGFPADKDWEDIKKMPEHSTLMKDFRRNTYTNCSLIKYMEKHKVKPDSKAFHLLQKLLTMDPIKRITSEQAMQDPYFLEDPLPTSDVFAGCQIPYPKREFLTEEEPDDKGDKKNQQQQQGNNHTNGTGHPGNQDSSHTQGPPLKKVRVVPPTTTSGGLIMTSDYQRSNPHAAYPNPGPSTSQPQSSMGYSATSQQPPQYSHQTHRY
# Chain of UniProt Q9Y6K0 (Q9Y6K0 whole entry, looked up): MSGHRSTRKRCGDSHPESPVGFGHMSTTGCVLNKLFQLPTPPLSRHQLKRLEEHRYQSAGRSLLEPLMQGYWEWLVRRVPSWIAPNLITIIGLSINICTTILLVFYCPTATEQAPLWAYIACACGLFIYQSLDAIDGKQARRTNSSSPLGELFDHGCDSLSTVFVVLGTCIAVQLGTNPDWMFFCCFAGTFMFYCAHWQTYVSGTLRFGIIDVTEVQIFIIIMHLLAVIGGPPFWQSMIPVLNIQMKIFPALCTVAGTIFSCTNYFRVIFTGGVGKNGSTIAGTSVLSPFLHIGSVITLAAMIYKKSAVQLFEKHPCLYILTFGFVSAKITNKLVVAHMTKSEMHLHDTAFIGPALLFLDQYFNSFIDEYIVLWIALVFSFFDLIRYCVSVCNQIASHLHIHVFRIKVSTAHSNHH
# Chain of UniProt Q9ULV3 (Q9ULV3 whole entry, looked up): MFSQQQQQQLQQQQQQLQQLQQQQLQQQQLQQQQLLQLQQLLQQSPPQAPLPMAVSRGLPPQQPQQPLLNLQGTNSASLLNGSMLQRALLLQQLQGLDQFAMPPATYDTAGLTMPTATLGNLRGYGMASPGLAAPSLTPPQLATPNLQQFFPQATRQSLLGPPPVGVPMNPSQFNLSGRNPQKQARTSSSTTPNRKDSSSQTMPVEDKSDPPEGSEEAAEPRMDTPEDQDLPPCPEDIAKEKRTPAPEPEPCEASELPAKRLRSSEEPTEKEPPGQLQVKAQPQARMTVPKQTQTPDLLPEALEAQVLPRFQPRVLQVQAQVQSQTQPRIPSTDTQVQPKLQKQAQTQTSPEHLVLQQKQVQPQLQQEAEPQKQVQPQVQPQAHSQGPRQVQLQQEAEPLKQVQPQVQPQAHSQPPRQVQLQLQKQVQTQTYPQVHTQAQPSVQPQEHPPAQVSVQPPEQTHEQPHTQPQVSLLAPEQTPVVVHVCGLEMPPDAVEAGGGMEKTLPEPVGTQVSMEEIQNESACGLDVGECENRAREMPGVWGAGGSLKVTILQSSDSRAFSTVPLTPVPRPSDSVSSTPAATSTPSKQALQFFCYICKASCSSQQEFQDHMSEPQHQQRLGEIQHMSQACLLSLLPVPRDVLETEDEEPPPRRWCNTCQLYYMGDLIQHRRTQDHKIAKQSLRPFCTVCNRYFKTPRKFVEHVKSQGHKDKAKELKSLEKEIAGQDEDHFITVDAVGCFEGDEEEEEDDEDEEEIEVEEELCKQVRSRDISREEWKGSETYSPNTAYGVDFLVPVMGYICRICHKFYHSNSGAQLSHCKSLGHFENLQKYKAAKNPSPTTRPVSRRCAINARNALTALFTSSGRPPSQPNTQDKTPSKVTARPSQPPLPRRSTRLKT
# Chain of UniProt Q13057 (Q13057 whole entry, looked up): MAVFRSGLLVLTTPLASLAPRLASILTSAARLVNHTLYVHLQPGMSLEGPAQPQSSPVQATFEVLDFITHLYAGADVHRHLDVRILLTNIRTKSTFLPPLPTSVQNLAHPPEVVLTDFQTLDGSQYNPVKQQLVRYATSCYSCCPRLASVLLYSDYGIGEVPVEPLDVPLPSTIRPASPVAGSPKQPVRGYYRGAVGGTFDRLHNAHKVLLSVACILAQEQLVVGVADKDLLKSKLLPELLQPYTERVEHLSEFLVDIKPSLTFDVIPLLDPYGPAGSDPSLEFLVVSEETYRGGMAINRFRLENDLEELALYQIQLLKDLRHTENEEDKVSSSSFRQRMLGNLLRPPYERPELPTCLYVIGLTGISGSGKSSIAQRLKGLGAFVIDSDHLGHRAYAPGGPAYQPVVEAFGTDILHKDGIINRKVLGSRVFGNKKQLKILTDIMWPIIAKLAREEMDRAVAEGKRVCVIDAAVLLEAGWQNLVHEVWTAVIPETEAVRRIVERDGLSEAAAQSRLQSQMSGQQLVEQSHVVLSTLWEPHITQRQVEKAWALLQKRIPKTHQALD
# Chain of UniProt P51946 (P51946 whole entry, looked up): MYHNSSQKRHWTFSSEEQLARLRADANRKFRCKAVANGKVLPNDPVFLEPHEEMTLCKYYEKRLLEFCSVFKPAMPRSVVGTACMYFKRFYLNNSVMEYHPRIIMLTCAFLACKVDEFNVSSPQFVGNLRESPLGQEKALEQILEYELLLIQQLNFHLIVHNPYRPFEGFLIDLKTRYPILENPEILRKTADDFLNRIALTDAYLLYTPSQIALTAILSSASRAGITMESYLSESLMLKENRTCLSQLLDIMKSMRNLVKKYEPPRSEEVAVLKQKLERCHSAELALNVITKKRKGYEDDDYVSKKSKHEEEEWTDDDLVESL
# Chain of UniProt P14635 (P14635 whole entry, looked up): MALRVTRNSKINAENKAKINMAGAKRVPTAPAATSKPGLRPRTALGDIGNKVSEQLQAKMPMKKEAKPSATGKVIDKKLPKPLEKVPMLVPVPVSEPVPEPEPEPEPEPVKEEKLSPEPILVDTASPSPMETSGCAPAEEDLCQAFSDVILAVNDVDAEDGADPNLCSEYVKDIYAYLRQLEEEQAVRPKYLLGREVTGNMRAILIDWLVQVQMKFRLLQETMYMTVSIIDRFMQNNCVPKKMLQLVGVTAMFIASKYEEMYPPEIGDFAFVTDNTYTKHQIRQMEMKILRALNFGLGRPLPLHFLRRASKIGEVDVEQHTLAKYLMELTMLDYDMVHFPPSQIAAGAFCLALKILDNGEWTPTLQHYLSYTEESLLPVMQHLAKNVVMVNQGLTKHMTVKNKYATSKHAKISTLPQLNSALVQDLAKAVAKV
# Chain of UniProt P60033 (P60033 whole entry, looked up): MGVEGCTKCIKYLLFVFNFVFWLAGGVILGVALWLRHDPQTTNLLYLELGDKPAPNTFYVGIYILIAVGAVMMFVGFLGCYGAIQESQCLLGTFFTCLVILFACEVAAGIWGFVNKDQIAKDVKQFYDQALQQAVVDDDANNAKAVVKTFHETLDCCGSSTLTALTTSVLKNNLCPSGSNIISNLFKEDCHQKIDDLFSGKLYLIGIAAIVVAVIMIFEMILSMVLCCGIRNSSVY
# Chain of UniProt Q96RR4 (Q96RR4 whole entry, looked up): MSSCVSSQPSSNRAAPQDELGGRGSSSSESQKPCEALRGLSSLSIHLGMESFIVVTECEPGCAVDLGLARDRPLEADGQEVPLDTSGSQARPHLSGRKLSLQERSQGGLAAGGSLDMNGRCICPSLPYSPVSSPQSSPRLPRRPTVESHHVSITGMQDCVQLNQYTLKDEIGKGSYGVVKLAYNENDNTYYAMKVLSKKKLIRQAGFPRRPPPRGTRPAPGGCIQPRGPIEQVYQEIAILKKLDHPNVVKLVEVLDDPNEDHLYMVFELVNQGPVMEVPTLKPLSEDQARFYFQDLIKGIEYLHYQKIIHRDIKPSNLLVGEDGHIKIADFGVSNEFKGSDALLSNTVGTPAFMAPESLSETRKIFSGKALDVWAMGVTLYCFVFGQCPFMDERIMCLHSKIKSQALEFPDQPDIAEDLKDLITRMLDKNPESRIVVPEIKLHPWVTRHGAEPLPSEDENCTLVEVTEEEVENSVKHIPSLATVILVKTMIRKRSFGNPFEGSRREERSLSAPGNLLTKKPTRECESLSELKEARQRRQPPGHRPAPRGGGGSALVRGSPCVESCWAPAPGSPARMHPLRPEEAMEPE
# Chain of UniProt P23786 (P23786 whole entry, looked up): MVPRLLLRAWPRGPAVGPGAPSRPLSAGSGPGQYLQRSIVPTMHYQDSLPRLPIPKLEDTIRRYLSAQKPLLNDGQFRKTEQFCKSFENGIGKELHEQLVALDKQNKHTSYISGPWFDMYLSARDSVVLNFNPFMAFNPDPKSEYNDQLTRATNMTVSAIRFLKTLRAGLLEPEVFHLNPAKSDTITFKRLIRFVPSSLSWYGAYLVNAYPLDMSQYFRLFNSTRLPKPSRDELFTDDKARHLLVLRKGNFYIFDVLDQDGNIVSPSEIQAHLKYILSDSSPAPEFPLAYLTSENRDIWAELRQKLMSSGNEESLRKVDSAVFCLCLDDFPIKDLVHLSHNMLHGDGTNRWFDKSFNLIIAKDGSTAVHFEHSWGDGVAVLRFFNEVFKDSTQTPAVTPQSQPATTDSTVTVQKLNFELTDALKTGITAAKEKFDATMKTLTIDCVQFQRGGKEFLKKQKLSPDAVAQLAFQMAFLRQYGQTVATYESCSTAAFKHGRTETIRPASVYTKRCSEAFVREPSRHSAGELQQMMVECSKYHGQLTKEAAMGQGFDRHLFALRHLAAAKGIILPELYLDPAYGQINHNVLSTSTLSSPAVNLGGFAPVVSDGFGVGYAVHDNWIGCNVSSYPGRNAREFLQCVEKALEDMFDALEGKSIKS
# Chain of UniProt Q8N4Q1 (Q8N4Q1 whole entry, looked up): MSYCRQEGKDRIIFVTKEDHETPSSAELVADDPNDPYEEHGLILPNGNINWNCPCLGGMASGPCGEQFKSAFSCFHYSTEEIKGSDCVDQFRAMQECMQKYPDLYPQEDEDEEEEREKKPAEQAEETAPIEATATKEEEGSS
# Chain of UniProt Q9Y6H1 (Q9Y6H1 whole entry, looked up): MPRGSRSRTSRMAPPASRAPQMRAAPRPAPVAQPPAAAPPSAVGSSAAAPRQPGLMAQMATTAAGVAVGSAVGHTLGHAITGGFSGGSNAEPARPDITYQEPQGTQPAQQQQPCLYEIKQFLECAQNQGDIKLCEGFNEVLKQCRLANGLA
Target,log2 fold change [1],log2 fold change [2],log2 fold change [3],log2 fold change [4],log2 fold change [5],log2 fold change [6],log2 fold change [7],log2 fold change [8],log2 fold change [9],log2 fold change [10]
CRYM-AS1 (UniProt A6NIL9),-0.092,-0.041,0.063,0.119,-0.347,-0.065,-0.356,0.103,0.024,-0.078
CCNH (UniProt P51946),0.094,-0.019,-0.014,-0.001,-0.037,-0.037,0.036,-0.044,-0.031,0.033
CHCHD4 isoform 2 (UniProt Q8N4Q1),0.277,0.003,-0.14,0.061,0.199,-0.049,-0.007,0.202,-0.046,-0.034
CCNB1 (UniProt P14635),-0.005,0.02,-0.006,-0.018,-0.051,-0.065,-0.025,-0.034,-0.002,0.035
COQ9 (UniProt O75208),-0.009,-0.052,-0.041,-0.045,-0.047,-0.045,0.001,0.042,-0.013,-0.016
CDK8 (UniProt P49336),-0.006,0.074,0.66 (active),-0.1,0.053,-0.059,0.192,0.018,-0.002,0.064
COX5B (UniProt P10606),-0.076,0.113,-0.018,0.052,0,-0.046,-0.01,0.024,-0.033,0.006
CIZ1 (UniProt Q9ULV3),0.046,-0.075,-0.074,0.102,-0.11,-0.117,0.027,-0.109,-0.038,-0.001
CHCHD2 (UniProt Q9Y6H1),0,-0.031,0.027,-0.058,0.087,-0.002,-0.065,-0.049,-0.01,0.061
CLPX (UniProt O76031),0.014,0.014,0.039,0.025,-0.016,-0.027,0.034,-0.038,-0.013,-0.01
CETN2 (UniProt P41208),0.095,0.077,-0.013,-0.128,-0.03,-0.054,0.031,0.058,-0.079,0.06
CD55 isoform 7 (UniProt P08174),0.06,-0.01,0.03,0.033,0.012,0.007,0.022,0.028,-0.016,0.039
CAMKK2 (UniProt Q96RR4),0.03,-0.042,0.048,0.105,0.36,-0.104,-0.084,-0.101,0.057,0.057
CA1 (UniProt P00915),0.014,-0.001,-0.095,-0.013,0.009,-0.057,-0.036,-0.016,-0.002,0.004
COPS8 (UniProt Q99627),-0.013,-0.052,-0.071,-0.025,-0.039,-0.03,-0.015,0.018,0.011,-0.021
CNTN4 (UniProt Q8IWV2),-0.026,-0.033,-0.065,0.256,-0.225,-0.06,-0.01,-0.016,-0.082,0.004
COX6B1 (UniProt P14854),0.024,-0.012,0.039,-0.069,0.015,-0.023,0.022,-0.061,-0.043,0.008
CNOT7 (UniProt Q9UIV1),0.008,-0.044,-0.091,0.004,-0.035,0.018,0.051,0.104,0.113,-0.109
CD81 (UniProt P60033),0.163,0.103,0,-0.064,-0.029,-0.053,-0.152,0.207,0.199,0
CEPT1 (UniProt Q9Y6K0),0.015,0.033,0.029,0.042,0.001,-0.005,-0.126,-0.056,0.052,-0.056
CLPTM1L (UniProt Q96KA5),0.11,-0.013,0.008,-0.008,-0.057,-0.042,-0.011,-0.099,0.021,0.043
CDAN1 (UniProt Q8IWY9),-0.012,-0.03,-0.019,0.009,-0.029,0.024,0.085,-0.006,0.005,0.112
CSK (UniProt P41240),-0.01,-0.069,-0.102,0.048,0.097,-0.105,-0.008,0.007,0.013,-0.048
C19orf53 (UniProt Q9UNZ5),-0.069,-0.03,0.33,0.129,0.155,0.296,0.257,0.053,0.136,0.036
CDK5RAP3 isoform 4 (UniProt Q96JB5),-0.009,-0.099,-0.066,0.024,0.035,-0.045,-0.029,0.002,0.033,-0.043
COASY isoform 2 (UniProt Q13057),0.003,-0.001,-0.12,-0.001,0.035,-0.065,0.011,-0.03,0.034,-0.029
CSNK1D (UniProt P48730),-0.047,-0.038,0.063,0.039,0.111,0.045,0.032,-0.038,0.06,-0.012
CPT2 (UniProt P23786),-0.089,-0.136,-0.062,0.032,0.147,-0.164,-0.096,0.363,-0.074,-0.057
CNOT2 (UniProt Q9NZN8),-0.044,0.007,-0.071,-0.005,-0.006,-0.024,0.052,0,0.012,-0.021
CAD (UniProt P27708),-0.112,0.022,0.076,-0.044,-0.211,0.097,0.132,0.052,0.052,-0.051
